Laboratory results published in the supplement of paper PMC10338343.
± gives the standard deviation.

What was measured:
[1] = system: MILI (PIWIL2) piRISC loaded with piRNA #1 (26 nt); assay: pre-steady-state target cleavage rate (min^-1); guide: piRNA #1 5'p-UGAGGUAGUAGGUUGUAUAGUAUCCA; higher = faster piRNA-guided slicing of the target; conditions: auxiliary factor: 500 nM mouse GTSF1;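 note: 1 nM active piRISC with 0.1 nM target library at 33 °C single turnover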
Summary of the method: (§1)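 In HEPES–potassium acetate buffer at 33 °C, […] transcribed, DNA-blocked target RNA library was mixed with 1 nM active affinity-purified piRISC carrying one synthetic guide, with or without 500 nM GTSF1 partner protein, for 0–8 or 0–960 min. Uncleaved targets were sequenced and normalised to depth and to weakly complementary targets; three trials were pooled and k3 was capped at 0.0001 min^-1. The pre-steady-state cleavage rate followed from a burst-and-steady-state fit.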

[2] = system: EfPiwi piRISC loaded with piRNA #1 (26 nt); assay: pre-steady-state target cleavage rate (min^-1); auxiliary factor: 500 nM Ephydatia muelleri Gtsf1; guide: piRNA #1 5'p-UGAGGUAGUAGGUUGUAUAGUAUCCA; MIWI and MILI are mouse PIWI proteins and EfPiwi is from a freshwater sponge; tags in brackets are library labels; higher = faster piRNA-guided slicing of the target
Summary of the method: as §1

Row | Sequence | pre-steady-state target cleavage rate [1] | pre-steady-state target cleavage rate [2]
1 | GGAGACCUAACGUAUACAACCUACUACCUCA | 0.0292 ± 0.012 | 0.0505 ± 0.021
2 | GGAGUGGUUACUAUACAACCUUCUACCUCA | 0.0099 ± 0.0024 | 0.00361 ± 0.0018
3 | GGAGACCAUACAAUACUACCUACUACCUCA | 0.158 ± 0.019 | 0.00374 ± 0.0037
4 | GGAGACGAUACUAUAGUACCUACUACCUCA | 0.193 ± 0.013 | 0.00438 ± 0.0021
5 | GGAGACCUAUGAAUACAACCUACUACCUCU [g2:g18:cont:t1U] | 0.0139 ± 0.0044 | 0.688 ± 0.25
6 | GGAGAGGAUACUAUUCAACCUUCUACCUCA | 0.00949 ± 0.0023 | 0.0031 ± 0.0028
7 | GGAGACGAUACUAUACAACCUACUAUCCUCA | 0.193 ± 0.024 | 0.0049 ± 0.0014
8 | GGAGACGAUACUAUACAACCAACUACGUCA | 0.00504 ± 0.0028 | 0.00251 ± 0.0018
9 | GGAGACCUAACUAUACACCCUACUACCUCA | 0.0388 ± 0.013 | 0.00682 ± 0.0033
10 | GGAGACGAUACUAUUCAACCAACUACCUCA | 0.00612 ± 0.0026 | 0.00444 ± 0.002
11 | GGAGAGCAUACUAUACAUCCUACUACCUCA | 0.335 ± 0.02 | 0.00491 ± 0.0024
12 | GGAGACCUAACUAUACAACCUACUACCUCG [g2:g21:cont:t1G] | 0.189 ± 0.035 | 0.0178 ± 0.0076
13 | GGAGACCUAUGAUUACAACCUACUACCUCU [g2:g17:cont:t1U] | 0.00674 ± 0.0025 | 0.732 ± 0.29
14 | GGAGAGGAAUGUAUACAACCUACUACCUCA | 0.0539 ± 0.0062 | 0.0061 ± 0.0042
15 | GGAGACCUUACUAUACAUCCUACUACCACA | 0.246 ± 0.02 | 0.0038 ± 0.0032
16 | GGAGUCGAUUCUAUACAACCUACUACCUCA | 0.182 ± 0.01 | 0.00723 ± 0.0043
17 | GGAGAGGAUACUAUACAAGCUACUACGUCA | 0.19 ± 0.02 | 0.00403 ± 0.0018
18 | GGAGAGGAUACUAAUCAACCUACUACCUCA | 0.148 ± 0.011 | 0.00473 ± 0.0039
19 | GGAGACGAUACUAUACAACGUACUACCACA | 0.0317 ± 0.0055 | 0.0042 ± 0.0021
